Data from PubChem BioAssay (Tox21).
“And” between values parts separate entries of the source, which are not always exact repeats. Equal values may be shown once. Results filed as inconclusive are left out. Where a call stands in place of a potency, no number is given. The source made the active and inactive calls. The call rests on the fitted dose curve; in most records, active means well fitted curve in the direction sought with a large enough effect in the repeat runs; inconclusive means weak or mixed curves; inactive means no such curve, though single readings can be large; an effect the other way counts as inactive or inconclusive.

Assays:
[1] = molecular target: Cytochrome P450 2C19 (Homo sapiens) (UniProt P33261); assay: Cytochrome P450 Family 2 Subfamily C Member 19 (CYP2C19) small molecule antagonists: luciferase reporter qHTS assay (AID 1671197); further: nearly all actives have a fitted effect of over 65% in size
Procedure, shortened: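 First, compounds are pinned into enzyme-substrate mix and held 10 min at room temperature. Second, NADPH regeneration solution is added and plates incubate 1 h at 37C. Third, detection reagent is added and luminescence read after 20 min.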

[2] = molecular target: Cytochrome P450 2C9 (Homo sapiens) (UniProt P11712); assay: Cytochrome P450 Family 2 Subfamily C Member 9 (CYP2C9) small molecule antagonists: luciferase reporter qHTS assay (AID 1671198); further: nearly all actives have a fitted effect of over 50% in size
Procedure, shortened: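 CYP2C9 activity was measured with a P450-Glo proluciferin substrate. Enzyme–substrate mix was held with compound for 10 min at room temperature, then NADPH regeneration solution was added for 1 h at 37C. Luciferin product was read as luminescence.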

[3] = molecular target: Cytochrome P450 1A2 (Homo sapiens) (UniProt P05177); assay: Cytochrome P450 Family 1 Subfamily A Member 2 (CYP1A2) small molecule antagonists: luciferase reporter qHTS assay (AID 1671199); further: nearly all actives have a fitted effect of over 50% in size
Procedure, shortened: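 Human CYP1A2 activity measured with a P450-Glo proluciferin substrate; compounds in DMSO preincubated 10 min at room temperature with enzyme-substrate mix, then NADPH regeneration system added for 1 h. Luciferin detection reagent, 20 min, luminescence read.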

[4] = molecular target: Voltage-gated inwardly rectifying potassium channel KCNH2 (Homo sapiens) (UniProt Q12809); assay: Human Ether-a-go-go-Related Gene (hERG) channel small molecule antagonists: fluorescence cell-based qHTS assay (AID 1671200); further: nearly all actives have a fitted effect of over 50% in size
Procedure, shortened: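 Measured: Tl+ flux via fluorescence (480/540 nm) in hERG-expressing U2OS cells after 1 h dye loading at room temperature.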

[5] = molecular target: Cytochrome P450 3A4 (Homo sapiens) (UniProt P08684); assay: Cytochrome P450 Family 3 Subfamily A Member 4 (CYP3A4) small molecule antagonists: luciferase reporter qHTS assay (AID 1671201); further: nearly all actives have a fitted effect of over 50% in size
Procedure, shortened: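 Setup: enzyme-substrate mix, compound pin transfer, 10 min RT. Reaction: NADPH regeneration solution, 1 h RT. Readout: detection reagent stops turnover, luminescence measured after 20 min, expressed in relative luminescence units.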
Potency means the concentration at half of the fitted maximal effect.

Chain of Cytochrome P450 1A2 (Homo sapiens) (P05177 whole entry, looked up): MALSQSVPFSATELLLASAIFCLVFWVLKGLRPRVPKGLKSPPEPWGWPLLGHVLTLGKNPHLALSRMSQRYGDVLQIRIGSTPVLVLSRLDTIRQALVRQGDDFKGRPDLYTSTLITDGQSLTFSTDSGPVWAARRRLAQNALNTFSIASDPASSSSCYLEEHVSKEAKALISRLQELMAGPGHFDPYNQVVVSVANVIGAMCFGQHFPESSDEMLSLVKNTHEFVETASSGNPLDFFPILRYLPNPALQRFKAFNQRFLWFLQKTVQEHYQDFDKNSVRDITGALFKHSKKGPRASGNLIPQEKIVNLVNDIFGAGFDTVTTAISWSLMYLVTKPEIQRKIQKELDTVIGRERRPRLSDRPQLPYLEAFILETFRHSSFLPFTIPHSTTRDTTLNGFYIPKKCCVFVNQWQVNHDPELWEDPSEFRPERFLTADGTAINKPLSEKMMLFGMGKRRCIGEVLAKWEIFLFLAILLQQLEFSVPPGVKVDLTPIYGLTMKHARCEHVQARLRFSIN
Chain of Cytochrome P450 3A4 (Homo sapiens) (P08684 whole entry, looked up): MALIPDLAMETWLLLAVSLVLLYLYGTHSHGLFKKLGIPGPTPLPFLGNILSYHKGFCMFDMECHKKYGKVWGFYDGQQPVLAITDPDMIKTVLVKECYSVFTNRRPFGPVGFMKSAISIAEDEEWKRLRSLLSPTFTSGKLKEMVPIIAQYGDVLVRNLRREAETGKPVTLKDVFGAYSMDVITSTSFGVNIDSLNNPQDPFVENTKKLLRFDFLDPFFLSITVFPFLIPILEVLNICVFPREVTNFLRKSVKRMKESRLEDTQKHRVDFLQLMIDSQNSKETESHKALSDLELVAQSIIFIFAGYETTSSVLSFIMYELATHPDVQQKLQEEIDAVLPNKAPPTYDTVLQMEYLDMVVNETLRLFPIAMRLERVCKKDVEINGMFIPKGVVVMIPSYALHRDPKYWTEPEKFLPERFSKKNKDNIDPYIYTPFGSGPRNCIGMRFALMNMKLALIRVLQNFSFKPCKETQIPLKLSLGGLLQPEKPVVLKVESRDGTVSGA
Chain of Cytochrome P450 2C9 (Homo sapiens) (P11712 whole entry, looked up): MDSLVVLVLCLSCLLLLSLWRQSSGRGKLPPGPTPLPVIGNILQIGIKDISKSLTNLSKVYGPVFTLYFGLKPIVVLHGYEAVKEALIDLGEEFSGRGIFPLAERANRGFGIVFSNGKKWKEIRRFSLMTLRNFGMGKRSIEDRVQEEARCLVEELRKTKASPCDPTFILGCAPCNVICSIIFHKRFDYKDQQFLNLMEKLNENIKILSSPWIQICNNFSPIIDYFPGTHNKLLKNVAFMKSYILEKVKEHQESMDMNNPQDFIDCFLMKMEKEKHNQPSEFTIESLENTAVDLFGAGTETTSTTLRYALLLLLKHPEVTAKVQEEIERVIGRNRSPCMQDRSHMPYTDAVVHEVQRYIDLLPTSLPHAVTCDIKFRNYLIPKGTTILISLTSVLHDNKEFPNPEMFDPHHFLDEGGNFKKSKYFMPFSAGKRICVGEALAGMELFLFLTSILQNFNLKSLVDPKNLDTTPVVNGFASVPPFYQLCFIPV
Chain of Cytochrome P450 2C19 (Homo sapiens) (P33261 whole entry, looked up): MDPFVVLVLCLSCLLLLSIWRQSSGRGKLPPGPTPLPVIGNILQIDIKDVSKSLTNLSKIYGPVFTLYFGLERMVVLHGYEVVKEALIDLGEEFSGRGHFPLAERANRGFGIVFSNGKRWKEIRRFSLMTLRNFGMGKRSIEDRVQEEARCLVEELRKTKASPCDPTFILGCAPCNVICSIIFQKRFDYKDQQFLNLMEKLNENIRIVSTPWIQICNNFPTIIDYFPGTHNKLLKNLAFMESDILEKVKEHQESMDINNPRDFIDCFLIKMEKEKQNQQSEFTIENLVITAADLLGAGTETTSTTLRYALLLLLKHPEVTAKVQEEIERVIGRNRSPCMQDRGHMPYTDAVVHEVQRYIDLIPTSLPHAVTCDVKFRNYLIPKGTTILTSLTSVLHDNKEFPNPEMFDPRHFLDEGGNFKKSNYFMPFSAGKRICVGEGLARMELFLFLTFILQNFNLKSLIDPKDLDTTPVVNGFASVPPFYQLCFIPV
Chain of Voltage-gated inwardly rectifying potassium channel KCNH2 (Homo sapiens) (Q12809 whole entry, looked up): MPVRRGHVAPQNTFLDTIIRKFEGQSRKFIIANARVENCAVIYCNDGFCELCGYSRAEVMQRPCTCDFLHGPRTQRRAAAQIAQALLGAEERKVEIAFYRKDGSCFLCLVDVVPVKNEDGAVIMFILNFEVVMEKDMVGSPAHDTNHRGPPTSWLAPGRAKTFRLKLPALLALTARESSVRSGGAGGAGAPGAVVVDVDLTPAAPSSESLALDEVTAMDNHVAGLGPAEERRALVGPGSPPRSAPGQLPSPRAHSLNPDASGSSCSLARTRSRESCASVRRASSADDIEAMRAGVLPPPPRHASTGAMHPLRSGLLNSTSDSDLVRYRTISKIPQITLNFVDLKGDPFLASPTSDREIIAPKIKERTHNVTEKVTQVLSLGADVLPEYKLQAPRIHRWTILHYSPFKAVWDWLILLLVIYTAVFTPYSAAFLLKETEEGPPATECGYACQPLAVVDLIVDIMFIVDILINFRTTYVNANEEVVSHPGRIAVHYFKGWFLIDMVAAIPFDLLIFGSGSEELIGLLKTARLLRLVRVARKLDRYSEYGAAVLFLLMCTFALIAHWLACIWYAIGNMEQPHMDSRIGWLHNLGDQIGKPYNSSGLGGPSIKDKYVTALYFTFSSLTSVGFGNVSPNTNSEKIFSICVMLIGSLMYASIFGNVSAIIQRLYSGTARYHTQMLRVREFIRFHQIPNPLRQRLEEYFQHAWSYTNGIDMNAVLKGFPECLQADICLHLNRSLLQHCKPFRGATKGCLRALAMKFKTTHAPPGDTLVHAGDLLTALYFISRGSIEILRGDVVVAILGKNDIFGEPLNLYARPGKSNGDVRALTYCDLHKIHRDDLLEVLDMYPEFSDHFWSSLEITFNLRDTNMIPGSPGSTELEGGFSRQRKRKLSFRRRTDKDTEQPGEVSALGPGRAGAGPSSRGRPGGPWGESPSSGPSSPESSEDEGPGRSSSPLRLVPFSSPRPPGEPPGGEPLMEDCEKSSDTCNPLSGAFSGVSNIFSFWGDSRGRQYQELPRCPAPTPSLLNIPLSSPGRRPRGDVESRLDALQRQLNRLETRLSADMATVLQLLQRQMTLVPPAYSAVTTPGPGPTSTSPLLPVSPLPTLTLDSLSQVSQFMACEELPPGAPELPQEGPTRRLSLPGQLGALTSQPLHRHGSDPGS

SMILES	Potency [1]	Potency [2]	Potency [3]	Potency [4]	Potency [5]
CCCCCC#CC(=O)OC	inactive	63.3 µM (active)	inactive	inactive	inactive
O=C(/C=C/c1ccccc1)OCCc1ccccc1	20 µM (active)	25.2 µM (active)	6.33 µM (active)	49 µM (active)	inactive
CCCCN(CCN(CCCC)C(=O)N1CCOCC1)C(=O)N1CCOCC1	inactive	inactive	inactive	inactive	–
Cc1cc(C)c(N)cc1C	7.94 µM (active)	35.5 µM (active)	0.708 µM (active)	inactive	35.5 µM (active)
CCC(=O)OC	inactive	inactive	inactive	inactive	inactive
COc1cc(C(=O)NC2CCN(C)CC2)ccc1Nc1ncc2c(n1)N(C1CCCC1)CC(F)(F)C(=O)N2C	51.7 µM (active)	29.1 µM (active)	inactive	inactive	–
C=C/C(C)=C/C/C=C(\C)CCC=C(C)C	31.7 µM (active)	31.7 µM (active)	inactive	inactive	15.9 µM (active)
c1csc(SSc2cccs2)c1	5.03 µM (active)	5.03 µM (active)	31.7 µM (active)	inactive	inactive
NC1[C@H]2CN(c3nc4c(cc3F)c(=O)c(C(=O)O)cn4-c3ccc(F)cc3F)C[C@@H]12 (stereo partly specified)	inactive	inactive	inactive	inactive	inactive
Clc1ccc(Nc2nnc(Cc3ccncc3)c3ccccc23)cc1	2.19 µM (active)	1.55 µM (active)	1.44 µM (active)	inactive	–
O=C(Nc1cccc2c(=O)cc(-c3nn[nH]n3)oc12)c1ccc(OCCCCc2ccccc2)cc1	inactive	7.76 µM (active)	inactive	inactive	inactive
C=COCC(C)C	inactive	inactive	inactive	inactive	inactive
C=CC(=O)OCC1CC2CC1C1CCC(COC(=O)C=C)C21 (stereo unspecified)	5.03 µM (active)	17.8 µM (active)	35.6 µM (active)	–	–
CN(C)CCN1C(=O)c2ccccc2N(C)c2ccccc21	inactive	inactive	inactive	inactive	inactive
CC[C@]1(O)C[C@H]2CN(CCc3c([nH]c4ccccc34)[C@@](C(=O)OC)(c3cc4c(cc3OC)N(C=O)[C@H]3[C@@](O)(C(=O)OC)[C@H](OC(C)=O)[C@]5(CC)C=CCN6CC[C@]43[C@@H]65)C2)C1	inactive	inactive	inactive	inactive	12.3 µM (active)
Oc1ccc(Cl)c2cccnc12	inactive	inactive	inactive	inactive	inactive
COC(=O)C1=C(C)NC(C)=C(C(=O)O[C@@H]2CCCN(Cc3ccccc3)C2)[C@@H]1c1cccc([N+](=O)[O-])c1	4.9 µM (active)	0.871 µM (active)	–	–	–
COc1ncnc(NS(=O)(=O)c2ccc(N)cc2)c1OC	inactive	inactive	inactive	inactive	inactive
CC1=C(Br)C(=O)C(Br)=C/C1=C(/c1ccccc1S(=O)(=O)O)c1cc(Br)c(O)c(Br)c1C	27.2 µM (active)	15.3 µM (active)	19.2 µM (active)	inactive	24.2 µM (active)
O=C1Cc2ccccc2N1c1c(Cl)cccc1Cl	11.2 µM (active)	35.6 µM (active)	inactive	19.5 µM (active)	17.8 µM (active)
CN1C(=O)N(c2ccccc2Br)Cc2cnc(Nc3ccc4c(c3)OCC(CO)O4)nc21 (stereo unspecified)	7.1 µM (active)	11.2 µM (active)	28.3 µM (active)	43.6 µM (active)	inactive

SMILES	Potency [1]	Potency [2]	Potency [3]	Potency [4]	Potency [5]
COc1cc(N)c(Cl)cc1C(=O)NC1CCN(CCCOc2ccc(F)cc2)CC1OC (stereo unspecified)	15.5 µM (active)	inactive	inactive	–	–
CCCC(C(=O)OCCN(CC)CC)(c1ccccc1)c1ccccc1	21.9 µM (active)	13.8 µM (active)	inactive	8.49 µM (active)	–
N#CCc1ccc(Cl)cc1Cl	79.6 µM (active)	inactive	22.4 µM (active)	inactive	inactive
C=CCc1ccccc1OCC(O)CNC(C)C (stereo unspecified)	inactive	inactive	12.3 µM (active)	inactive	inactive
CCCCCCCCN	inactive	inactive	inactive	inactive	inactive
O[C@@H]1CO[C@H]2[C@@H]1OC[C@@H]2O	inactive	inactive	inactive	inactive	inactive
CCOC(=O)c1ccc(C#Cc2ccc3c(c2)C(C)(C)CCS3)nc1	inactive	inactive	inactive	–	–
CC(CC1c2ccccc2CCc2ccccc21)CN(C)C (stereo unspecified)	8.71 µM (active)	inactive	inactive	–	–
CC(C)Nc1cccnc1N1CCN(C(=O)c2cc3cc(NS(C)(=O)=O)ccc3[nH]2)CC1	9.77 µM (active)	2.75 µM (active)	inactive	9.52 µM (active)	–
COc1ccccc1N1CCN(CCCCNC(=O)c2ccc(-c3ccc(C(C)=O)cc3)cc2)CC1	inactive	inactive	inactive	3.79 µM (active)	inactive
CCCCCCNC(=O)n1cc(F)c(=O)[nH]c1=O	34.7 µM (active)	15.5 µM (active)	inactive	inactive	inactive
CC(C)(C)CC(=O)OCC(=O)[C@@]1(O)CC[C@H]2[C@@H]3CCC4=CC(=O)C=C[C@]4(C)[C@H]3[C@@H](O)C[C@@]21C	9.77 µM (active)	15.5 µM (active)	inactive	inactive	–
C[C@]1(Cn2ccnn2)[C@H](C(=O)O)N2C(=O)C[C@H]2S1(=O)=O	inactive	inactive	inactive	inactive	inactive
CC(C)=CCC/C(C)=C/CC/C(C)=C/C(=O)OCC(=O)[C@@]1(O)CC[C@H]2[C@@H]3CCC4=CC(=O)C=C[C@]4(C)[C@H]3[C@@H](O)C[C@@]21C	7.76 µM (active)	3.89 µM (active)	inactive	inactive	–
C[C@@H](O[C@H]1OCCN(Cc2n[nH]c(=O)[nH]2)[C@H]1c1ccc(F)cc1)c1cc(C(F)(F)F)cc(C(F)(F)F)c1	15.5 µM (active)	13.8 µM (active)	inactive	8.49 µM (active)	–
O=C1NCCN1CCO	inactive	inactive	inactive	inactive	inactive
O=C(O)CCC(=O)C(=O)O	inactive	inactive	inactive	inactive	inactive
CCCCCCCCCCCCCCN(CCO)CCO	79.6 µM (active)	31.7 µM (active)	17.8 µM (active)	–	–
CO[C@]1(NC(=O)CSC(F)F)C(=O)N2C(C(=O)O)=C(CSc3nnnn3CCO)CO[C@H]21	inactive	inactive	inactive	inactive	inactive
CCOC(=O)c1ccc(O)c(O)c1	inactive	inactive	27.5 µM (active)	inactive	inactive
COc1cc(Nc2c(C#N)cnc3cc(OCCCN4CCN(C)CC4)c(OC)cc23)c(Cl)cc1Cl	inactive	inactive	inactive	–	inactive

SMILES	Potency [1]	Potency [2]	Potency [3]	Potency [4]	Potency [5]
COc1ccc(OC(=O)N(CC(=O)O)Cc2ccc(OCCc3nc(-c4ccccc4)oc3C)cc2)cc1	inactive	13.8 µM (active)	17.4 µM (active)	inactive	inactive
O=C(CCc1ccc(O)cc1)c1c(O)cc(O)cc1O	40.8 µM (active)	20.5 µM (active)	36.4 µM (active)	inactive	12.9 µM (active)
CC(C)=CC(=O)C=C(C)C	39.7 µM (active)	inactive	28.1 µM (active)	inactive	inactive
C[C@]12CC[C@@H]3c4ccc(O)cc4CC[C@H]3[C@@H]1CC[C@@H]2OC(=O)CCC1CCCC1	14.2 µM (active)	17.8 µM (active) and 17.4 µM (active)	17.8 µM (active)	inactive	inactive
CCC(OCCCOC)OC(C)=O (stereo unspecified)	inactive	inactive	36.4 µM (active)	inactive	inactive
CCOC(=O)[C@H](CCc1ccccc1)N[C@@H](C)C(=O)N(CC(=O)O)C1Cc2ccccc2C1	6.92 µM (active)	15.5 µM (active)	–	inactive	–
C[C@@H]1CC(=O)NN=C1c1ccc(NN=C(C#N)C#N)cc1	17.4 µM (active)	1.38 µM (active) and 1.23 µM (active)	inactive	–	inactive
C1COC1	inactive	inactive	inactive	inactive	inactive
CN1C(=O)c2ccccc2C1=O	79.6 µM (active)	10 µM (active)	24.5 µM (active)	inactive	inactive
CC(=O)NC1(c2cccc(F)c2)CCN(CC[C@@]2(c3ccc(Cl)c(Cl)c3)CN(c3ccccc3)C(=O)CO2)CC1	6.34 µM (active)	8.96 µM (active)	inactive	13.8 µM (active)	inactive
C=C1CCC2CC1C2(C)C (stereo unspecified)	inactive	inactive	inactive	inactive	inactive
CC(CO)CO	inactive	inactive	inactive	inactive	inactive
O=C(CCCN1CC=C(n2c(=O)[nH]c3ccccc32)CC1)c1ccc(F)cc1	inactive	inactive	inactive	–	inactive
CC(=O)c1cc2ccccc2s1	inactive	inactive	6.92 µM (active)	inactive	inactive
CN1C(C(=O)Nc2ccccn2)=C(O)c2sccc2S1(=O)=O	inactive	13.8 µM (active)	inactive	inactive	inactive
CC(CN(C)C)C(C)(O)Cc1ccc(Cl)cc1 (stereo unspecified)	inactive	inactive	inactive	–	inactive
Cc1ccc(OC(=O)c2ccccc2O)cc1	inactive	35.6 µM (active)	35.6 µM (active)	–	inactive
OCCOCC#CCOCCO	inactive	inactive	inactive	inactive	inactive
CCCCC(CC)COP(=O)(O)O (stereo unspecified)	40.6 µM (active)	40.6 µM (active)	inactive	inactive	inactive
CN(C)CCC=C1c2ccccc2C=Cc2ccccc21	inactive	inactive	inactive	–	inactive
